In all, about 5,500 compounds went through this assay and about 2,000 (36%) were called active. Another 18% or so got no clear call; they are omitted. Rule as the data show it: active = normalized growth mostly below about 0.91 (no sharp cut-off); inconclusive = no clear call, values can overlap the other calls; inactive = mostly above about 0.92. The list shows a part of the results.
Experiment: chemical genetic growth profiling, strain panel (AID 1159580);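 also: tested at 20 µM; growth read once vehicle control cultures reached saturation at 30 °C; 1 = growth at the plate median or of vehicle wells; lower values mean less growth of the strain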
Conditions: S. cerevisiae deletion strains, growth OD
[1] = locus YDL101C, strain DUN1, active compounds read low
[2] = locus YHR030C, strain SLT2, active compounds read low

Measured: normalized growth

Cc1onc(-c2c(Cl)cccc2Cl)c1C(=O)NNc1c(Cl)cccc1Cl
active: [2] 0.794 | locus YLR113W, strain HOG1, active compounds read low 0.827
inactive: locus YAR019C, strain CDC15, active compounds read low 0.962 | locus YBL105C, strain PKC1, active compounds read low 0.978 | locus YBR135W, strain CKS1, active compounds read low 0.986 | locus YBR136W, strain MEC1, active compounds read low 0.977 | locus YBR160W, strain CDC28, active compounds read low 0.975 | locus YDL017W, strain CDC7, active compounds read low 0.977 | locus YDL028C, strain MPS1, active compounds read low 0.97 | [1] 0.976 | locus YDL108W, strain KIN28, active compounds read low 0.971 | locus YDL132W, strain cdc53, active compounds read low 0.978 | locus YDL214C, strain PRR2, active compounds read low 0.941 | locus YDR052C, strain DBF4, active compounds read low 0.99 | locus YDR054C, strain cdc34, active compounds read low 0.972 | locus YDR226W, strain ADK1, active compounds read low 0.982 | locus YDR477W, strain SNF1, active compounds read low 0.932 | locus YER123W, strain YCK3, active compounds read low 0.961 | locus YER133W, strain GLC7, active compounds read low 0.961 | locus YFL009W, strain cdc4, active compounds read low 0.974 | locus YFL029C, strain CAK1, active compounds read low 0.983 | locus YFR003C, strain YPI1, active compounds read low 0.98 | locus YFR019W, strain FAB1, active compounds read low 0.972 | locus YFR028C, strain CDC14, active compounds read low 0.97 | locus YGR040W, strain KSS1, active compounds read low 0.941 | locus YGR052W, strain FMP48, active compounds read low 0.998 | locus YGR092W, strain DBF2, active compounds read low 0.987 | locus YHR079C, strain IRE1, active compounds read low 0.957 | locus YHR082C, strain KSP1, active compounds read low 1.01 | locus YHR205W, strain SCH9, active compounds read low 0.956 | locus YIL147C, strain SLN1, active compounds read low 0.977 | locus YJL095W, strain BCK1, active compounds read low 0.907 | locus YJL128C, strain PBS2, active compounds read low 0.923 | locus YJL157C, strain FAR1, active compounds read low 0.976 | locus YJR016C, strain ILV3, active compounds read low 0.988 | locus YJR066W, strain TOR1 (second series), active compounds read low 0.96 | locus YJR066W, strain TOR1, active compounds read low 0.957 | locus YKL048C, strain ELM1, active compounds read low 0.981 | locus YKL067W, strain YNK1, active compounds read low 0.941 | locus YKL101W, strain HSL1, active compounds read low 0.949 | locus YKL193C, strain SDS22, active compounds read low 0.986 | locus YKL203C, strain TOR2, active compounds read low 1.03 | locus YLR133W, strain CKI1, active compounds read low 0.976 | locus YLR403W, strain SFP1, active compounds read low 0.967 | locus YML070W, strain DAK1, active compounds read low 0.942 | locus YMR001C, strain CDC5, active compounds read low 0.976 | locus YMR205C, strain PFK2 (second series), active compounds read low 0.963 | locus YMR277W, strain FCP1, active compounds read low 0.967 | locus YNL006W, strain LST8, active compounds read low 0.979 | locus YNL020C, strain ARK1, active compounds read low 0.988 | locus YNL161W, strain CBK1, active compounds read low 0.989 | locus YNL183C, strain NPR1, active compounds read low 1 | locus YNL207W, strain RIO2, active compounds read low 0.991 | locus YNL222W, strain SSU72, active compounds read low 0.977 | locus YNL307C, strain MCK1 (second series), active compounds read low 0.972 | locus YOL078W, strain AVO1, active compounds read low 0.982 | locus YOL136C, strain PFK27, active compounds read low 0.956 | locus YOR061W, strain CKA2, active compounds read low 0.974 | locus YOR119C, strain RIO1, active compounds read low 0.957 | locus YOR231W, strain MKK1, active compounds read low 0.927 | locus YOR329C, strain SCD5, active compounds read low 0.981 | locus YPL031C, strain PHO85, active compounds read low 0.937 | locus YPL153C, strain RAD53, active compounds read low 0.921 | locus YPL204W, strain HRR25, active compounds read low 0.945 | locus YPL209C, strain IPL1, active compounds read low 0.986 | locus YPL256C, strain CLN2, active compounds read low 0.858 | locus YPR025C, strain CCL1, active compounds read low 0.976 | locus YPR106W, strain ISR1, active compounds read low 0.96 | locus YPR111W, strain DBF20, active compounds read low 0.956 | strain NNK1, active compounds read low 0.986 | strain TSCII, active compounds read low 0.983

Cc1cc(NC(=O)c2c(-c3c(Cl)cccc3Cl)noc2C)c([N+](=O)[O-])cc1C
inactive: locus YAL013W, strain DEP1, active compounds read low 1.01 | locus YBR229C, strain ROT2, active compounds read low 1.01 | [1] 1.08 | locus YDR150W, strain NUM1, active compounds read low 1.03 | locus YEL061C, strain CIN8, active compounds read low 1 | locus YGR078C, strain PAC10, active compounds read low 1.04 | locus YGR229C, strain SMI1, active compounds read low 0.975 | [2] 1.02 | locus YHR087W, strain rtc3, active compounds read low 0.969 | locus YJR043C, strain POL32, active compounds read low 1.02 | locus YJR075W, strain HOC1, active compounds read low 1 | locus YLR039C, strain RIC1, active compounds read low 1.04 | locus YLR058C, strain SHM2 (second series), active compounds read low 0.983 | locus YLR085C, strain ARP6, active compounds read low 0.999 | locus YLR262C, strain YPT6, active compounds read low 0.967 | locus YML094W, strain GIM5, active compounds read low 0.992 | locus YMR219W, strain ESC1, active compounds read low 0.992 | locus YMR263W, strain SAP30, active compounds read low 1.04 | locus YNL153C, strain GIM3, active compounds read low 1.04 | locus YNL298W, strain CLA4 (second series), active compounds read low 1.04 | locus YNL322C, strain KRE1, active compounds read low 0.981 | locus YNR030W, strain Alg12, active compounds read low 0.975 | locus YOL006C, strain TOP1, active compounds read low 0.987 | locus YPL055C, strain LGE1, active compounds read low 0.996 | locus YPL241C, strain CIN2, active compounds read low 1.01 | locus YPR135W, strain CTF4, active compounds read low 0.995

From PubChem BioAssay AID1159580 (chemical genetic matrix, 2015)
